Results taken from PubChem BioAssay AID588790 (National Center for Advancing Translational Sciences (NCATS), 2011).
Out of some 1,200 compounds screened, about 85 (7%) were called active. The entries come from a sample that favours actives as a whole. Unmarked numbers belong to inactive results. Calls follow the shape of the full dose curve.

biological target: Beta-2 adrenergic receptor (Homo sapiens) (UniProt P07550); assay: qHTS assay of beta-arrestin-biased ligands of beta2-adrenergic receptor: Hit Validation with GloSensor; details: W9-Glo22F cells, GloSensor cAMP luminescence, beta2AR agonism; activation: at 46.1 µM (top of the series); as to activation: 0% is about no effect
Procedure, shortened: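 Luminescence measured 10 min after GloSensor reagent addition at room temperature. Preceded by compound pinning onto W9-Glo22F cells that had been cultured overnight at 37 deg C under 5% CO2.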
Potency is read from the fitted curve at half-maximal effect.

Chain of Beta-2 adrenergic receptor (Homo sapiens) (P07550 whole entry, looked up): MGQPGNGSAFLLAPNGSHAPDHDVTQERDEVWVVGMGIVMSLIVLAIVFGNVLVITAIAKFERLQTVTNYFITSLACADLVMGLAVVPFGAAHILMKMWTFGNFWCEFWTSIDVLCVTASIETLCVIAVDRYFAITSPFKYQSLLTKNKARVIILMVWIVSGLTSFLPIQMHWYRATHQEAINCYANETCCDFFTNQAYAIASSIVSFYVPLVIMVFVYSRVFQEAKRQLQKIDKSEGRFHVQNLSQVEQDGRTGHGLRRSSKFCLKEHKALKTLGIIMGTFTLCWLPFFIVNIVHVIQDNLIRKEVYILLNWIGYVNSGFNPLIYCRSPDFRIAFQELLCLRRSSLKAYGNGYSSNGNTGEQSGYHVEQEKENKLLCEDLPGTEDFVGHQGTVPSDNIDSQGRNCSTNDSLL

Point of comparison: CC(=O)Nc1ccc(Nc2cc(C)nc3c(-c4ccccc4)c(C)nn23)cc1, “activation” value 2.33%. Against it:
- CCCC1(C(=O)OCC)NC(c2ccc(OC)cc2OC)C2C(=O)N(c3ccc4c(c3)OCCO4)C(=O)C21 (stereo unspecified) — lower, 0.306%
- CCNC(=S)N/N=C(\C)c1cccc(OC)c1 — lower, -1.16%
- C[C@H](CO)N1C[C@H](C)[C@@H](CN(C)Cc2ccccc2)Oc2c(NC(=O)Cc3ccccc3)cccc2C1=O — lower, 0.306%
- CCCN=C1N(CC)C[C@@H]2[C@@H]3C(=O)N(C)C(=O)[C@@H]3[C@](CC)(C(=O)OC)N12 — lower, 0%
- O=C(COC(=O)c1ccccn1)c1ccc([N+](=O)[O-])cc1 — higher, 4.96%
- Cc1ccc(S(=O)(=O)N(Cc2ccc(Cl)cc2)c2ccccc2C(=O)NCc2ccco2)cc1 — lower, -1.01%
- Cc1cc(C)n(-c2nc(NC(C)(C)C)nc(NC(C)(C)C)n2)n1 — lower, -1.01%
- Cc1cc(C)n(-c2nc(NC(C)C)nc(NC(C)C)n2)n1 — lower, 1.16%
- CNc1cc(C)nc(-n2nc(C)cc2C)n1 — lower, -2.33%
- Cc1cc(C)nc(-n2nc(C)cc2NC(=O)CNC2CCCCC2)n1 — lower, 1.16%
- CCNc1nc(NCC)nc(-n2nc(C)cc2C)n1 — higher, 9.76%
- Cc1ccc(S(=O)(=O)N2CCN(C(C)C(=O)NCC(C)c3ccccc3)CC2)cc1 (stereo unspecified) — lower, -1.16%
- CN(C)C(=S)Nc1nc2ccccc2s1 — lower, 0.459%
- COc1cccc(C2CC3(CC(C)(C)NC(=S)N3)Oc3cc(O)ccc32)c1 (stereo unspecified) — lower, -2.33%
- COCCCN=C1NN=C(c2cc(C)n(-c3ccccc3)c2C)CS1 — higher, 5.81%
- COc1ccc(N2C(=O)C(CC(=O)Nc3ccc(Cl)cc3)N(NC(=O)c3cccc(F)c3)C2=S)cc1 (stereo unspecified) — lower, 0.306%
- O=C(NC(=S)N1CCCCCC1)c1ccccc1Cl — lower, 0.306%
- O=C(NCCN1CCOCC1)c1cc(Br)ccc1Cl — lower, -1.16%
- C=C(C)c1cccc(C(C)(C)NC(=O)NC2CCN(Cc3ccccc3)CC2)c1 — lower, 0.306%
- CC(=O)Oc1ccc2cc(-c3ccccc3)c(=O)oc2c1 — lower, 0.306%
- CC(C)c1ccc(NC(=S)Nc2ccc3cn[nH]c3c2)cc1 — lower, 0.306%
- O=C(O)C12CC3CC(C1)CC(n1ncc(N4CCN(c5ccccc5)CC4)c(Cl)c1=O)(C3)C2 — lower, 0.306%
- C=CCn1nc([N+](=O)[O-])nc1Sc1cccc2cccnc12 — lower, 1.16%
- C=CCNC(=S)Nc1cc(C)ccn1 — lower, 0.306%
- O=C(NCC1CCCO1)c1ccc(CS(=O)(=O)c2ccc(Br)cc2)o1 (stereo unspecified) — lower, -1.01%
- CCOc1ccc(CC(=O)Nc2ccc(S(=O)(=O)Nc3cc(C)on3)cc2)cc1OCC — lower, -1.16%
- COc1ccccc1NS(=O)(=O)c1cc(NC(=O)CNC(=O)c2ccc(C)s2)ccc1Cl — lower, 0.306%
- CC(C)N(Cc1cc2ccccc2[nH]c1=O)C(=O)C1CCCCC1 — lower, 0.306%
- COc1ccc(C2CC(O)(c3ccccc3)Oc3cc(OC)c(OC)c(OC)c32)cc1 (stereo unspecified) — lower, 0.306%
- COc1ccc(Nc2cc(Nc3cccc(OC)c3)ncn2)cc1 — higher, 4.96%
- C/C(CC(C)(C)C1CCCCC1)=N\NC(N)=S — lower, -1.16%
- O=[N+]([O-])c1cc(Cl)c(O)c2ncccc12 — lower, -1.16%
- O=[N+]([O-])c1ccc(O)c2ncccc12 — lower, 0.306%
- O=[N+]([O-])c1cc(Br)cc(C=Nc2ccc3c(c2)OCO3)c1O — lower, 0%
- Oc1ccc(NCc2cccc(OCc3ccccc3)c2)cc1 — lower, 0.153%
- Oc1ccc(NCc2ccc(OCc3ccccc3)cc2)cc1 — lower, -2.33%
- C/C(Cl)=C\Cn1c(O)c(N=NC(N)=S)c2ccccc21 — higher, 6.12%
- C=CCn1c(O)c(N=NC(=S)Nc2ccccc2F)c2cc(S(=O)(=O)N3CCOCC3)ccc21 — lower, 0%
- CC1CC(C)(C)n2c(O)c(N=NC(N)=S)c3cccc1c32 (stereo unspecified) — higher, 4.96%
- NC(=S)N=Nc1c(O)n(Cc2ccc(F)cc2)c2ccccc12 — the same, 2.33%
- O=C(Oc1cccc2cccnc12)c1ccc2c(c1)OCCO2 — lower, -1.16%
- COc1ccc(NC(=S)Nc2cccc(C)n2)cc1 — the same, 2.33%
- CCc1cc2c(SCC(=O)Nc3ccc(Cl)cn3)ncnc2s1 — lower, 0%
- c1ccc(CCNc2nc(-c3ccccn3)cs2)cc1 — higher, 7.28%
- COc1ccc(OCCCC(=O)Nc2nc(-c3ccccn3)cs2)cc1 — lower, 0.306%
- COc1ccc(NC(=S)NC(=O)c2ccc3c(c2)OCCO3)cc1 — lower, -0.857%
- Cc1ccc(/C=C2/C(=O)N(c3ccccc3)C(=S)N2C)o1 — lower, -1.16%
- Cc1ccc(N=C2NC(=O)/C(=C/C=C/c3ccco3)S2)cc1 — higher, 11.8%
- C#CCn1c(=NC(=O)CSC(C)=O)sc2cc(F)ccc21 — higher, 8.6%
- Cc1ccc2cccc(SCC(=O)NCC#N)c2n1 — lower, -1.16%
- CC(=O)c1cccc(CN2CCN(CCC(C)C)C(CCO)C2)c1 (stereo unspecified) — lower, 0.153%
- N#C/C(=C\c1ccncc1)c1nc2ccccc2o1 — lower, 0.153%
- N#C/C(=C\c1ccc(Cl)cc1)c1nc2ccccc2o1 — lower, 0%

With COc1cc(/C=C2\SC(=N)N(c3ccc4c(c3)OCO4)C2=O)cc(OC)c1O the Potency was 20.6 µM (active).
With CCC1CCCCN1CC(=O)Nc1cc(C)nn1-c1nc(C)cc(C)n1 (stereo unspecified) the Potency was 7.31 µM (active).
In the case of Cc1cc(C)nc(-n2nc(C)cc2NC(=O)CN2CCCC2)n1, the Potency is reported as 20.6 µM (active).
With CCC(C(=O)Nc1cc(C)nn1-c1nc(C)cc(C)n1)c1ccccc1 (stereo unspecified) the Potency was 18.4 µM (active).
With Cc1cc(C)nc(-n2nc(C)cc2NC(=O)CN2CCC(C)CC2)n1 the Potency was 29.1 µM (active).
O=C(NCCN1CCOCC1)c1ccccc1Cl was tested, and the Potency was 20.6 µM (active).
With COc1cc2c(cc1OC)C(c1cc3ccccc3oc1=O)=NC(C)(C)C2 the Potency was 23.1 µM (active).
O=C1c2ccccc2-c2onc3ccc(Oc4ccccc4)c1c23 was tested, and the Potency was 13 µM (active).
In the case of COc1ccccc1NS(=O)(=O)c1ccc(NC(=O)Cc2cccs2)cc1, the Potency is reported as 32.6 µM (active).
For COc1cccc(Oc2cnc(N)nc2-c2ccc(OC)cc2O)c1, the Potency was 23.1 µM (active).
With COc1cc([N+](=O)[O-])c2nccnc2c1 the Potency was 16.4 µM (active).
In the case of COc1cc(CNc2ccc(O)cc2)cc(Br)c1OCc1ccccc1, the Potency is reported as 14.6 µM (active).
With NC(=S)N=Nc1c(O)n(CCCl)c2ccccc12 the Potency was 25.9 µM (active).
With NC(=S)N=Nc1c(O)n(CCCl)c2ccc(Cl)cc12 the Potency was 32.6 µM (active).
For COc1ccc(CCNc2nc(-c3ccccn3)cs2)cc1OC, the Potency was 20.6 µM (active).
For Cc1cccc(N=C2NC(=O)/C(=C/c3cccs3)S2)c1, the Potency was 1.03 µM (active).
In the case of N#C/C(=C\c1cccc(O)c1)c1nc2ccccc2o1, the Potency is reported as 6.51 µM (active).
